In PubChem BioAssay (NCI):
This is part of a sample that, as a whole, favours compounds with a hit. Of some 79,000 tested, about 15% had one in any assay. Unmarked numbers belong to inactive results. Calls of active or inactive are those of the source. No stated cut-off is given here; in the data, active means growth inhibition above about 70%; inactive means the rest.

test: NCI Yeast Anticancer Drug Screen. Data for the rad52 strain (AID 147);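 further: 0% = growth of vehicle-treated control cultures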; details: S. cerevisiae rad52 mutant growth inhibition; at 3.7 µM; active compounds read high
Method in brief: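 Here a repair-compromised yeast strain receives each compound; its growth is then quantified and normalised to vehicle-only controls.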

| SMILES | growth inhibition |
| --- | --- |
| CC(CN(C)C)C(=O)/C=C/c1ccc(Cl)c(Cl)c1 (configuration not stated) | 15% |
| CCCCCCNCCCNc1c2cc(OC)ccc2nc2cccc([N+](=O)[O-])c12 | 25% |
| NC(=S)N1N=C2c3ccccc3CC[C@H]2[C@@H]1c1ccc(Cl)cc1 | 31% |
| C/C(=N/NC(=S)Nc1ccccc1C)c1ccccn1 | 9% |
| O=C1/C(=C/c2ccc(Cl)c(Cl)c2)CNC/C1=C\c1ccc(Cl)c(Cl)c1 | 22% |
| CC(C)OP(=O)(OC(C)C)C(=NCCO)NNc1ccc([N+](=O)[O-])cc1 | 3% |
| N#CCC(=O)N/N=C(\c1ccccc1)C(c1ccccc1)C1(O)C(=O)Nc2c(Cl)ccc(Cl)c21 (configuration not stated) | 0% |
| CC(C)(CN1CCCCC1)C(=O)CC(SCCS(=O)(=O)O)c1ccccc1 (configuration not stated) | 4% |
| COC1=CCC23C(=O)C=CC(=O)C2(C1)C(=O)c1ccccc1C3=O (configuration not stated) | -35% |
| CCCCN(CCCC)c1ccc(N=Nc2ccc(S(=O)(=O)O)cc2)cc1 | 48% |
| c1ccc2nc3c(nc2c1)sc1ccccc13 | 74% (active) |
| O=C1c2ccccc2-c2ccc(N=Cc3ccccc3)cc21 | -8% |
| CNC(=S)N/N=C(/C)CCC/C(C)=N/NC(=S)NC | 54% |
| Nc1ccc(/C=C/c2ccc3cccnc3c2)cc1 | -3% |
| COc1ccc2c3c1OC(C)C31CC(=O)CCC1CC2 (configuration not stated) | -1% |
| CCOC(=O)Nc1ccc(C)c(NC(=O)OCC)c1 | 8% |
| CCN(CC)CCNc1ccc2nc(C)n3c4ccc(OC)cc4c(=O)c1c23 | 47% |
